According to the GenesisPotency data set:
Among all 110 compounds or so, fewer than 10 were called active.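 The calls were made as follows: active = EC50 at or below 33 microM; inactive = the rest.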 A selection follows. Entries with a potency or affinity are not part of this list.

biological target: Ammonium transporter MEP2, Saccharomyces cerevisiae (strain ATCC 204508 / S288c) (UniProt P41948); assay: yeast MEP2-GFP fusion level changes, TOR pathway – flow cytometry, KU SAR set, S. cerevisiae, dose response (AID 488801)
Sequence (P41948 whole entry, the tested form may be a part): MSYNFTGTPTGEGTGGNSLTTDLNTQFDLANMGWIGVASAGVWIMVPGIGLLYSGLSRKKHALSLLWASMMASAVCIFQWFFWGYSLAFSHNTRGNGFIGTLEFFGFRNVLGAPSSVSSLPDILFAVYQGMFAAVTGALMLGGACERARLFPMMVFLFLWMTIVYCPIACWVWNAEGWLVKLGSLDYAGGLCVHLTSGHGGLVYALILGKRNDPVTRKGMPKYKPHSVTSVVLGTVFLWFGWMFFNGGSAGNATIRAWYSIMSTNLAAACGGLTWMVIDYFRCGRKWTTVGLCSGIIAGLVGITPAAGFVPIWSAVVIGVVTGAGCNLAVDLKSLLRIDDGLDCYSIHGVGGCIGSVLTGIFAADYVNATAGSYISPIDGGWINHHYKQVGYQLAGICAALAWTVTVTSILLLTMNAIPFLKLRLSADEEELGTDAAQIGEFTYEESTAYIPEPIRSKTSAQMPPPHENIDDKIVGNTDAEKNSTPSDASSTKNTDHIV

SMILES | outcome
O=[N+]([O-])c1ccc(O)c2ncccc12 | inactive
CC(C)(C)c1ccc(NC(=O)COC(=O)c2ccc([N+](=O)[O-])s2)cc1 | inactive
Nc1nc(NCc2ccco2)nc(Nc2cccc(F)c2)c1[N+](=O)[O-] | inactive
CC(C)(C)C(=O)NC(=S)NNC(=O)c1ccc(-c2ccccc2)cc1 | inactive
Nc1nc(Nc2ccccc2F)nc(Nc2cccc(F)c2)c1[N+](=O)[O-] | inactive
CCC(C)Nc1nc(N)c([N+](=O)[O-])c(Nc2cccc(F)c2)n1 (stereo not drawn) | inactive
CNc1nc(N)c([N+](=O)[O-])c(Nc2cc(OC)ccc2OC)n1 | inactive
CNc1nc(N)c([N+](=O)[O-])c(NCc2ccccc2)n1 | inactive
O=C(CCc1ccccc1)NNC(=S)NC(=O)c1ccccc1 | inactive
CC(Oc1ccc(Cl)cc1)C(=O)NNC(=S)NC(=O)c1ccco1 (stereo not drawn) | inactive
O=[N+]([O-])c1cc(O)c2ncccc2c1 | inactive
Cc1ccc2nc(Cl)c3nnnn3c2c1 | inactive
Cc1nn2c(-c3ccncc3)nnc2c2ccccc12 | inactive
